Sampled rows, rich in hits. Any-hit rate of the full collection: about 3.5%.
FBW7 activator – human FBW7 E3 ligase activation, primary screen | AID 1259310 | Q969H0 | normalized activity (activation), % at 26.1 µM | 650,000 compounds, 0.13% hits | AlphaScreen FBW7–phospho-cyclin E peptide binding, activator screen; in the data active means normalized activity above about 1.9%;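 further: purified mutant Fbw7 with reduced substrate affinity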
GPR151 ag – activators of human GPR151. activation, % at 11.2 µM. Q8TDV0. PathHunter beta-arrestin GPR151 cells, luminescence. AID 1508602. 650,000 compounds, 1% hits; in the data active means activation above about 4.9%;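 further: 0% = median of compound wells and 100% = cells with positive control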
MITF primary – human MITF inhibition, primary screen | O75030 | inhibition, % at 2.6 µM | AlphaScreen MITF homodimerization, bead proximity signal | 650,000 compounds, 0.91% hits; in the data active means inhibition above about 50%;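 further: 0% = vehicle wells with protein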
Target sequence (O75030 whole entry, looked up): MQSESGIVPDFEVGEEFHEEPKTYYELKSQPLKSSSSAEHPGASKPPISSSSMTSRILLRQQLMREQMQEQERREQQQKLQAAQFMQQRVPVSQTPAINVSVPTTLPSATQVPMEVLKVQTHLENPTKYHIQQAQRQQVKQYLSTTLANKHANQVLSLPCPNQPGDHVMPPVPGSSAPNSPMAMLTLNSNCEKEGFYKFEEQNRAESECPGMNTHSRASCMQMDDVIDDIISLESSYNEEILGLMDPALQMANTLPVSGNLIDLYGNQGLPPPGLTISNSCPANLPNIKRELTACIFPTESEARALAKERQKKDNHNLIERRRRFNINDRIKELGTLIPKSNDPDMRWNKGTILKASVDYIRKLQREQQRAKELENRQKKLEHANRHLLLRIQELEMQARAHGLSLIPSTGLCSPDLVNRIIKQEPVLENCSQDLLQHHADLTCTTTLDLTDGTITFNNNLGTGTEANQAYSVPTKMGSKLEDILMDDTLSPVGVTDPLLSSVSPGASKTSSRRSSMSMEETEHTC
TEAD-YAP inh – TEAD-YAP interaction inhibition; HEK-TIYL cells, TEAD-Gal4/YAP UAS-luciferase luminescence; inhibition, % at 9.12 µM; 640,000 compounds, 1.4% hits; in the data active means inhibition above about 32%;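 further: 0% = median of test compound wells and 100% = reference inhibitor wells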
Numbers without * were called inactive.

SMILES | FBW7 activator | GPR151 ag | MITF primary | TEAD-YAP inh
N#Cc1cc2cc3c(cc2nc1SCC(=O)Nc1ccccc1)OCCO3 | 0 | -1 | -8 | -8
CN(C)C(=O)CSc1nc2ccccc2n1CC(=O)NC(C)(C)C | 0 | 1 | -4 | -5
CC(C)n1cnc2c(NCc3nc4ccccc4[nH]3)nc(Nc3cccnc3)nc21 | 0 | -2 | 9 | 86*
Cc1ccccc1NC(=O)c1cc(Cl)ccc1O | 0 | -7 | -23 | 42*
O=C(CN1CCC(O)(c2ccccn2)CC1)Nc1ccccc1C(F)(F)F | 1 | -1 | -16 | -5
Cc1ccc(CNc2cc(C)nc(-n3nc(C)cc3C)n2)cc1 | 0 | -2 | -6 | 67*
CCCOC(=O)C1=C(C)NC2=C(C(=O)CC(c3ccc(OC)c(OC)c3)C2)C1c1ccccc1F (centres undefined) | 0 | 3 | -11 | 41*
COc1cc(CC(=O)OCC(=O)c2ccc3c(c2)OCCO3)cc(OC)c1OC | 0 | 2 | -5 | 52*
O=C1c2c(O)cc(O)cc2O[C@H](c2ccc(O)c(O)c2)[C@H]1O | 0 | 1 | 0 | -13
COc1cccc(/C=N\NC(=O)c2n[nH]c3c2CCC3)c1 | 0 | -1 | 9 | 36*
CCOC(=O)C1CCCN(S(=O)(=O)c2cc(C(=O)Nc3ccc(CC)cc3)ccc2F)C1 (centres undefined) | 1 | 0 | 10 | 1
O=C(N/N=C/c1cccs1)c1ccc(O)cc1O | 0 | 0 | 30 | -13
CC1(C)CC(=O)C2=C(C1)Nc1ccccc1NC2c1cccc(F)c1 (centres undefined) | 0 | -1 | 4 | 11
CCc1ccc2oc(-c3cc(N)ccc3Cl)nc2c1 | 0 | -4 | 8 | -50
COc1ccc2cc3c(N)nn(C(=O)c4ccccc4Cl)c3nc2c1 | 0 | -2 | 9 | 45*
O=C(c1ccc(S(=O)(=O)c2ccc(Br)cc2)c([N+](=O)[O-])c1)N1CCCC1 | 1 | 0 | 15 | 32*
Cc1ccc(NC(=O)CN2C(=O)CC(C)(C)S(=O)(=O)c3ccccc32)cc1C | 0 | 2 | -7 | -4
Clc1cnc(Nc2ccc(-n3cnc(N4CCOCC4)n3)cc2)nc1-c1cn[nH]c1 | 0 | -1 | 0 | 55*
COc1ccc(-c2cnc3ccc(NC4CCC(O)CC4)nn23)cn1 (centres undefined) | 0 | 2 | -13 | 36*
NS(=O)(=O)c1ccc(Nc2nccc(-c3cccc(Nc4ccccc4)c3)n2)cc1 | 0 | 3 | 1 | 54*
COc1ccc(CCNc2nc(-c3ccccc3)nc3c2ncn3-c2ccsc2)cc1 | 0 | 1 | 12 | -2
COC(=O)c1ccc(N2C(=O)CSC2c2cccnc2)cc1 (centres undefined) | 0 | 0 | 13 | -2
COc1cc(/C=C2/SC(=Nc3ccc(O)cc3)NC2=O)ccc1O | 0 | 1 | 10 | 49*
COc1cc(CNCCCN(C)C)ccc1OCc1ccc(F)cc1Cl | 0 | -1 | -23 | 34*
CC(=O)c1cc2c(cc1NC(=O)c1ccccc1)OCCO2 | 0 | 0 | 13 | 0
SMILES | FBW7 activator | GPR151 ag | MITF primary | TEAD-YAP inh
COc1ccc(C(=O)/C(=C\c2ccc(OC)c(OC)c2)c2nc3ccccc3o2)cc1 | 0 | 2 | 7 | 43*
Cn1ncc2c(N3CCN(Cc4ccc5c(c4)OCO5)CC3)ncnc21 | 1 | 1 | 6 | 2
CC1(Cc2cccc(C#N)c2)C(=O)Nc2ccc(-c3cccnc3)cc21 (centres undefined) | 0 | 1 | 25 | 45*
Cc1ccccc1N1C(=O)C2C3CCC(C3)C2C1=O (centres undefined) | 0 | -1 | -10 | 3
O=C(CCN1C(=O)/C(=C/c2cccs2)SC1=S)N1CCOCC1 | 0 | -1 | -5 | -3
OCC1CCCN1c1nc(NCc2cccnc2)c2ncn(-c3ccccc3)c2n1 (centres undefined) | 0 | 2 | -2 | 44*
O=C(c1ccco1)N1CCN(C(=O)c2ccco2)CC1 | 0 | 0 | -2 | -4
CC(=O)Nc1nc(-c2ccc3c(c2)NC(=O)CO3)cs1 | 0 | 0 | 6 | 58*
CCCCc1ccc(-c2nnc(-c3ccccc3C)o2)cc1 | 0 | 0 | 11 | -17
CCOc1cccc(N2C(=O)CC(N3CCN(c4ccccn4)CC3)C2=O)c1 (centres undefined) | 0 | 0 | -11 | 5
O=C(Cn1ncc2ccccc21)Nc1ccc(Br)cn1 | 0 | 0 | 5 | 38*

Screening data from PubChem BioAssay.
